# Source: PubChem BioAssay (NCI)
# The panel holds about 83,000 compounds, 20% with a hit somewhere; the sample as a whole holds those more often.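 Results are percent growth after 48 hours of single-concentration exposure. 100 means growth as in untreated cells, lower positive values show inhibition; negative values down to -100 show cell death.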 Values without a mark were called inactive. Calls of active or inactive are those of the source. How the source made its calls: active means growth percent below 10; inactive means the rest.
# Legend:
# Experiment in all cases: NCI-60 one-dose screen, 48 h (100 = growth as untreated, 0 = no growth, -100 = all killed)
# Details in all cases: 10 µM unless noted
# DU-145 prostate = test system: DU-145 prostate
# K-562 leukemia = test system: K-562 leukemia
# MALME-3M melanoma = test system: MALME-3M melanoma
# MDA-MB-231 breast = test system: MDA-MB-231 breast
# RXF 393 renal = test system: RXF 393 renal
# SF-268 CNS = test system: SF-268 CNS
# SF-295 CNS = test system: SF-295 CNS
# SF-539 CNS = test system: SF-539 CNS
# UACC-257 melanoma = test system: UACC-257 melanoma
# M14 melanoma = test system: M14 melanoma
# HCT-15 colon = test system: HCT-15 colon
# HT29 colon = test system: HT29 colon
# SNB-75 CNS = test system: SNB-75 CNS
# SNB-19 CNS = test system: SNB-19 CNS
# U251 CNS = test system: U251 CNS
# PC-3 prostate = test system: PC-3 prostate
# SK-MEL-5 melanoma = test system: SK-MEL-5 melanoma
# UACC-62 melanoma = test system: UACC-62 melanoma
# LOX IMVI melanoma = test system: LOX IMVI melanoma
# SK-MEL-28 melanoma = test system: SK-MEL-28 melanoma
Compound,growth (DU-145 prostate),growth (K-562 leukemia),growth (MALME-3M melanoma),growth (MDA-MB-231 breast),growth (RXF 393 renal),growth (SF-268 CNS),growth (SF-295 CNS),growth (SF-539 CNS),growth (UACC-257 melanoma),growth (M14 melanoma),growth (HCT-15 colon),growth (HT29 colon),growth (SNB-75 CNS),growth (SNB-19 CNS) [%],growth (U251 CNS),growth (PC-3 prostate) [%],growth (SK-MEL-5 melanoma),growth (UACC-62 melanoma),growth (LOX IMVI melanoma),growth (SK-MEL-28 melanoma)
COc1ccc(/C=C(/C(=O)N2CCN(Cc3ccccc3)CC2)c2cc(OC)c(OC)c(OC)c2)cc1O,82.3%,23.1%,65.8%,76.9%,62.3%,72.6%,82.8%,55.7%,54.7%,38%,59.7%,95.4%,49.2%,64.8,66.1%,34.8,33.3%,45%,60.2%,76.5%
C=C1C(=O)O[C@H]2[C@H]1CC/C(COC(=O)NCc1nc3ccccc3[nH]1)=C\CC[C@@]1(C)O[C@@H]21,80.1%,24.7%,86.8%,90.8%,67.2%,105%,106%,77.9%,94.9%,77.5%,103%,63.8%,91.9%,98.6,92.9%,85.6,97%,80%,75.9%,73.1%
N#Cc1ccc(N2Cc3cc(Cl)ccc3OC3=C2C(=O)N(Cc2ccc(F)cc2)C3=O)cc1,-91.8% (active),-21.6% (active),-72.3% (active),-0.424% (active),-56.8% (active),-58.4% (active),66.6%,-65.7% (active),-64% (active),-68.4% (active),-54.9% (active),-59.1% (active),-3.4% (active),57.8,-61.1% (active),11.8,-33.1% (active),-41.1% (active),-93% (active),-64.1% (active)
COc1cc(-c2nn(-c3ccc(Br)cc3)cc2CO)ccc1O,93.6%,74.2%,119%,68.9%,116%,77.7%,98.6%,92%,90.7%,102%,87.4%,88.8%,87.7%,94,95.2%,75,94.1%,78.9%,86.5%,110%
COC(=O)c1ccc2c(c1)n(Cc1ccc3ccccc3c1)c[n+]2Cc1ccc2ccccc2c1,72.5%,20.6%,-4.4% (active),28.5%,69.3%,40.9%,58.7%,65.7%,42%,14.1%,98.6%,10.1%,60.1%,33.1,32.9%,29.6,4.24% (active),-15.9% (active),23.9%,21.6%
Cc1cc(C)cc(Nc2nccc(-c3c(-c4ccc(F)cc4)ncn3C3CCNCC3)n2)c1,9.38% (active),-33.3% (active),-36.1% (active),7.44% (active),18.3%,28.4%,5.75% (active),31.3%,-50.6% (active),-86.4% (active),9.67% (active),-0.976% (active),17%,27.5,13.1%,15.4,-87.6% (active),21.6%,-81.3% (active),-34.7% (active)
COc1ccc2nc(-c3ccc(Cl)cc3)cc(-c3nnc(SC/C(=N/O)c4ccccc4)o3)c2c1,29.7%,20.1%,25.5%,49.6%,5.44% (active),55.3%,36.3%,43.5%,60.1%,25.2%,48.3%,27%,84.8%,68.4,17.3%,30,25.9%,49.1%,44.2%,44.2%
O=S(=O)(O)c1ccc(N=NSc2ccc3ccccc3c2)cc1,103%,118%,92.3%,102%,117%,98.8%,97.4%,100%,113%,92.9%,104%,93.8%,113%,105,96.9%,81.3,100%,102%,86.8%,106%
